Screening data from PubChem BioAssay.
In the library only some 4.8% were active in any assay of this set; here they are far more common.
USP1-UAF1 inh – inhibitors of human USP1/UAF1 deubiquitinase; actives 0.23% (n = 390,000); Potency, µM (doses to about 57.1 µM), actives largely listed as inhibitors; AID 743255; recombinant USP1/UAF1, Ub-Rhodamine cleavage fluorescence; note: nearly all actives have a fitted effect of over 60% in size
Target sequence (O94782 whole entry, looked up): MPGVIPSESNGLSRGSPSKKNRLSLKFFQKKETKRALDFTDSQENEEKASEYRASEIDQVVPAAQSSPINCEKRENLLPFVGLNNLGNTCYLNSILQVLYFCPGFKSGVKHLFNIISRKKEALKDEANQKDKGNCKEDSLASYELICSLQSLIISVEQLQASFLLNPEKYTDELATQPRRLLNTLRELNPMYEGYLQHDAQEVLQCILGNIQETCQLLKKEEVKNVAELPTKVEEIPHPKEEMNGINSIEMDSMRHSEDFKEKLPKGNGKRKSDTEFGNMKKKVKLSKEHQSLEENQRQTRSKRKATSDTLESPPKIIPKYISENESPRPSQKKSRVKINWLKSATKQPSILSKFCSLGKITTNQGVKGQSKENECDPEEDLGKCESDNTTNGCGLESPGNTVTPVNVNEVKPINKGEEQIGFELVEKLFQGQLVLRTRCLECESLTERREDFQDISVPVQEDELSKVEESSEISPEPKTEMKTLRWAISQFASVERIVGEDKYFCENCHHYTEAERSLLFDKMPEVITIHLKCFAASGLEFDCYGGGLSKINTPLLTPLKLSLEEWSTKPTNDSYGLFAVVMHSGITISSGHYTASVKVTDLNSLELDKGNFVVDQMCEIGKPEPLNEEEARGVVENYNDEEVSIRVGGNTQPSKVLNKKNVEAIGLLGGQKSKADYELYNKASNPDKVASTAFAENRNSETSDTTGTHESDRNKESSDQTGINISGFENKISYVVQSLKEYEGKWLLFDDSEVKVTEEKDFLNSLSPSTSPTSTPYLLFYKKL
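1 nM enzyme complex + cpd, 15 min RT; start with Ub-Rho 150nM final; kinetic fluorescence ex 480/em 540, 6 reads q60 s. Buffer 50mM HEPES pH 7.8, 0.5mM EDTA, 0.1 mg/ml BSA, 1mM TCEP, 0.01% Tween-20.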
ATXN2 expr inh – ATXN2 expression inhibition; actives 0.72% (n = 360,000); Potency, µM (doses to about 57 µM), usual class: inhibitors; HEK-293 ATXN2-luciferase reporter, luminescence, 24 h; AID 1745845; note: nearly all actives have a fitted effect of over 55% in size
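ATXN2-luciferase reporter cells (luciferase flanked by upstream and downstream ATXN2 gene portions) were treated 24 h at 37 °C with compounds at up to 57 uM. SteadyGlo luminescence gave expression; GF-AFC fluorescence gave viability.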
IL1B secr inh – blocks inflammasome-driven IL-1 beta release; THP-1 LPS/ATP IL-1B secretion, AlphaLISA, 16 h; active compounds read low; activity change, % at 57.5 µM; actives 4.7% (n = 360,000); in the data active = activity change below about -50%; inconclusive = mostly about -30% to -49%
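Secreted IL-1B measured by AlphaLISA bead assay after 16 h compound exposure of THP-1 cells; compounds (final up to 57.5 uM) added 1 h before LPS (250 ng/mL) and ATP (1.25 mM) stimulation; lower signal means less secretion.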
USP2a block – blocks human ubiquitin-specific protease USP2a. AID 463254. Potency, µM (highest dose often 38.3 µM), usual class: inhibitors. actives 0.01% (n = 330,000). USP2 core, Ub-CHOP2 coupled fluorogenic reporter, 485/531
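Deubiquitinase activity read as fluorescence (485/531 nm) after Ub-CHOP2 cleavage activates the enterokinase reporter on its substrate; USP2 core 10nM, Ub-CHOP2 and substrate 25nM each, 30min compound preincubation then 60min RT; data normalized to NEM, curves fitted.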
ATXN viability – viability counter-screen for ATXN expression inhibitors; S2 cells (HEK-293 line with an ATXN2-luciferase reporter) viability, CellTiter-Fluor protease fluorescence, 24 h; Potency, µM (doses to about 56.7 µM), actives largely listed as cytotoxic; actives 0.49% (n = 400,000); note: nearly all actives have a fitted effect of over 40% in size
Large screens that a line does not name were inactive; ! = not active in a repeat. Unless noted, calls come from the whole dose curve; as a rule, active = well fitted curve in the direction sought with a large enough effect; inconclusive = small, poorly fitted or top-dose-only effect, or another doubt; inactive = no such curve, though single readings can be large; an effect the other way counts as inactive or inconclusive.

CN1CCN(c2ccc(S(=O)(=O)N3CCCCC3)cc2NC(=O)c2ccc3ccccc3c2)CC1	IL1B secr inh -92
Cc1ncc2c(c1CNS(=O)(=O)N(C)C)CCN(C(=O)c1[nH]c3ccc(Cl)cc3c1C)C2	none (no result: USP1-UAF1 inh, ATXN2 expr inh, IL1B secr inh, USP2a block)
Cc1ccc(C(C(=O)NC(C)(C)C)N(CC2CCCO2)C(=O)c2csnn2)cc1 (stereo not given)	none
Cc1ccc2c(c1)[nH]c1c(N3CCN(Cc4ccccc4)CC3)ncnc12	ATXN2 expr inh 8.9µM, IL1B secr inh -98 (no result: ATXN viability)
CC(=O)Nc1ccc(C2NC(=O)CCC2[N+](=O)[O-])cc1 (stereo not given)	none
COCc1cc(=O)[nH]c(Nc2nc3ccccc3o2)n1	ATXN2 expr inh inconclusive, ATXN viability inconclusive
COC(=O)c1nc2n(n1)C(c1cccc(Cl)c1)C1=C(CCCC1=O)N2 (stereo not given)	none
C#Cc1cccc(Nc2ncnc3cc(OC)c(OCCCCCCC(=O)NO)cc23)c1	none (no result: USP1-UAF1 inh, IL1B secr inh, USP2a block, ATXN viability)
COc1ccc(CC(=O)NCCc2ccc(S(N)(=O)=O)cc2)cc1	none
C[C@@H](CN1CC(=O)NC(=O)C1)N1CC(=O)NC(=O)C1	ATXN2 expr inh inconclusive (no result: USP1-UAF1 inh, IL1B secr inh, USP2a block)
Oc1cccc(/C=N/Nc2cc(N3CCOCC3)nc(N3CCOCC3)n2)c1	IL1B secr inh -54.0
Cc1ccc(S(=O)(=O)NCC2(c3ccccc3)CCN(C)CC2)cc1	IL1B secr inh -66
CC(C)CC1C(=O)N(Cc2cn(CCC3OCCCO3)nn2)CCS(=O)(=O)N1Cc1ccc(-c2ccc(Cl)cc2)cc1 (stereo not given)	ATXN viability inconclusive (no result: USP2a block)
COc1ccc(CNCC(O)(c2ccccc2)c2ccccc2)cc1	IL1B secr inh -78.3
Cc1nc(N/N=C/c2ccc(O)cc2O)cc(N2CCOCC2)n1	ATXN2 expr inh inconclusive, IL1B secr inh -99.1
O=C(Nc1ccc(Oc2cccc(C(F)(F)F)c2)nc1)c1ccccc1	none
COc1ccc(NC(=O)c2nc(S(=O)(=O)Cc3cccc(C)c3)ncc2Cl)c(OC)c1	none (no result: ATXN2 expr inh)
CNC(=O)c1c(I)c(NC(C)=O)c(I)c(C(=O)O)c1I	none (no result: USP1-UAF1 inh, IL1B secr inh, USP2a block)
N#C/C(=C\C=C\c1ccccc1)C(=O)NCc1ccco1	IL1B secr inh -81, ATXN viability inconclusive
O=C(NCc1ccccc1C(F)(F)F)C1CC(c2ccccc2C(F)(F)F)=NO1 (stereo not given)	IL1B secr inh -62
COc1ccc2cccc(CCNC(C)=O)c2c1	none (no result: USP1-UAF1 inh, IL1B secr inh, USP2a block)
O=C(CCCN1C(=O)/C(=C/c2ccccc2Cl)SC1=S)Nc1cccnc1	ATXN2 expr inh inconclusive, IL1B secr inh inconclusive, ATXN viability 14µM
CC(=O)N(Cc1c(C)nn(-c2ccccc2)c1Cl)c1ccc(Cl)cc1	none
O=C(CN1CCC(C(O)(c2ccccc2)c2ccccc2)CC1)Nc1cc(Cl)ccc1Cl	IL1B secr inh -67
O=C(NCCN1Cc2ccccc2OC(c2ccccc2F)C1)c1cncs1 (stereo not given)	none (no result: USP1-UAF1 inh, ATXN2 expr inh, IL1B secr inh, USP2a block)
COc1cc(N(C(C)=O)c2ccc(O)c(C(=O)O)c2)c2ncccc2c1	USP1-UAF1 inh 32µM (no result: ATXN2 expr inh, USP2a block)
CC(C)Cn1cnc2c(N)nc3ccccc3c21	ATXN2 expr inh 22µM!
Cn1cc(CN2CCCC(C(=O)Nc3cccc(-c4cc5ccccc5[nH]4)c3)C2)cn1 (stereo not given)	IL1B secr inh -92
CCCC(=O)N1CCN(c2ccc(NC(=O)c3ccc(Br)o3)cc2)CC1	IL1B secr inh inconclusive
COC(=O)N/N=C\c1cc(Br)ccc1OCc1ccccc1	IL1B secr inh -73, USP2a block inconclusive
Cc1ccc(S(=O)(=O)c2ccc([N+](=O)[O-])cn2)cc1	ATXN2 expr inh inconclusive, IL1B secr inh -105 (no result: ATXN viability)
Cc1oc(-c2ccc(Cl)cc2)nc1CN1CCCC(C(=O)NCc2ccco2)C1 (stereo not given)	ATXN2 expr inh inconclusive, IL1B secr inh -50.9, ATXN viability inconclusive
COc1ccc(-c2cn3nc(N4CCCC(C(=O)NCc5ccc(Cl)cc5)C4)sc3n2)cc1 (stereo not given)	none (no result: IL1B secr inh, USP2a block)
CCOc1ccc(C(=O)Nc2ccc(N3CCN(C(=O)c4ccco4)CC3)cc2)cc1Br	ATXN2 expr inh inconclusive (no result: USP2a block)
Cc1nn(-c2ccccc2)c(Cl)c1CN(C(=O)CCl)c1cccc2ccccc12	USP1-UAF1 inh inconclusive, ATXN2 expr inh inconclusive, IL1B secr inh -98.0, ATXN viability 28.2µM
C=CS(=O)(=O)N(Cc1ccccc1)[C@H](CO)CC(C)C	USP1-UAF1 inh inconclusive, IL1B secr inh -60.5, ATXN viability inconclusive (no result: USP2a block)
Cc1nn(Cc2c(Cl)cccc2Cl)c(C)c1NC(=O)c1cn(-c2ccccc2)nc1-c1ccccc1	ATXN2 expr inh 13µM, ATXN viability 13µM
COc1ccccc1-c1cn[nH]c1-c1ccc(OCc2ccc(F)cc2)cc1O	IL1B secr inh -51.6
O=C(Cn1cccn1)N1CCOc2c(cc(-c3ncc(C(F)(F)F)cc3Cl)cc2OCC2CCCO2)C1 (stereo not given)	none (no result: USP1-UAF1 inh, ATXN2 expr inh, IL1B secr inh, USP2a block)
CNC(=O)c1ccc(Nc2nc(-c3ccccc3)nc3ccccc23)cc1	IL1B secr inh -89.8
